Measured values taken from article PMC5540273 (PLoS ONE, 2017).

tested on: MARK3; conditions: concentration: 1 μM, replicates: in singlicate; n = 1
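Further: KINOMEscan kinase panel screen.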

| SMILES | %Inh [%] |
| --- | --- |
| Cl.c1ccc(-c2ccc3c(Nc4ccc5[nH]ncc5c4)ccnc3c2)nc1 [GW440137] | 0 |
| COc1cc(Nc2ncc3c(C)nc(-c4cc5ccccc5[nH]4)n3n2)cc(OC)c1OC [GW869516] | 3 |
| COC(=O)Nc1nc2ccc(Oc3ccc(NC(=O)Nc4cc(C(F)(F)F)ccc4F)cc3)cc2n1C.Cl [GW692089] | 0 |
| Nc1n[nH]c2cnc(-c3ccccc3)cc12 [SB-642124] | 0 |
| COc1cc(Nc2nccc(N3CCC(NC(=O)Nc4cccc(C(C)=O)c4)C3)n2)cc(OC)c1OC (centres unmarked) [GSK1379753] | 0 |
| O=C(NC1CCN(c2ccnc(Nc3ccc(F)cc3)n2)C1)c1cc2ccccc2s1 (centres unmarked) [GSK1379716] | 0 |
| c1ccc(-c2cnc3nccnn23)cc1 [AH20685] | 0 |
| Nc1ncnc2c1nc(-c1ccccc1)n2-c1ccccc1 [SKF-97293] | 39 |
| CN(C)Cc1ccc(-c2ccc3c(Nc4ccc(Oc5ccccn5)cc4)ccnc3c2)o1 [GW567148] | 0 |
| COc1cc(Nc2nccc(N3CCC(NC(=O)c4cc5ccccc5s4)C3)n2)cc(OC)c1OC (centres unmarked) [GSK1379760] | 0 |
| Cl.Cl.NCC(NCc1ccc(-c2ccnc3[nH]ccc23)s1)c1ccccc1 (centres unmarked) [GSK1321565] | 0 |
| Cl.NC(=O)c1cccc(Nc2nccc(Nc3ccc(Oc4c(Cl)cccc4Cl)c(Cl)c3)n2)c1 [GW659009] | 7 |
| O=C(Nc1ccccc1F)NC1CCN(c2ccnc(Nc3ccc(F)cc3)n2)CC1 [GSK1379800] | 0 |
| Cc1ccc(C(=O)N2CC[C@@H](O)C2)cc1-n1c(C)cc(OCc2ccc(F)cc2F)c(Br)c1=O | 0 |
| CN(C)S(=O)(=O)c1cc(-c2ccc3nccc(-c4cccc(S(N)(=O)=O)c4)c3c2)cnc1N [GSK1669921] | 0 |
| O=c1[nH]cc(-c2ccc(N3CCOCC3)cc2)c2sc(-c3cn[nH]c3)cc12 [GSK2276055] | 0 |
| CCCCc1nn2ncccc2c1-c1ccnc(Nc2ccc(N3CCN(C)CC3)cc2)n1 [GW684941] | 32 |
| O=C(Nc1cccc(-c2nn3ccccc3c2-c2ccnc(Nc3cccc(F)c3)n2)c1)c1c(F)ccc(F)c1Cl [GSK357952] | 3 |
| c1ccc(-c2n[nH]cc2Nc2ccnc3ccccc23)nc1 [GW694077] | 0 |
| COc1cc(Nc2nccc(-c3c(-c4cccc(NC(=O)c5c(F)cccc5F)c4)nn4ncccc34)n2)cc(OC)c1OC [GSK327238] | 30 |
| COc1cccc(C(=O)Nc2cccc(Oc3ccc4nc(NC(=O)C5CC5)cn4n3)c2)c1 | 0 |
| COCCOCCOc1cc2ncc3c4ccc(C#N)cc4[nH]c3c2cc1OC | 7 |
| Nc1ncc(-c2ccc3nccc(-c4ccncc4)c3c2)cc1S(=O)(=O)N1CCOCC1 [GSK1627798] | 0 |
| Cc1cccc(NC(=O)Nc2ccc(Oc3ncnc4ccn(C)c34)cc2)c1 | 6 |
| CN1CCN(Cc2cccc(-c3ccc4c(Nc5ccc(Oc6ccccc6)cc5)ccnc4c3)c2)CC1 [GW578342] | 0 |
| COc1cccc(C2=C(Nc3ccc(Cl)c(C(=O)O)c3)C(=O)NC2=O)c1 [SB-390769] | 0 |
| COc1ccc(Nc2nccc(NCCNC(=O)c3cc4ccccc4s3)n2)cc1 [GSK1379896] | 4 |
| COc1ccc(CNC(=O)NC2CCN(c3ccnc(Nc4ccc(F)cc4)n3)CC2)cc1 [GSK1379788] | 0 |

tested on: MARK4; conditions: concentration: 1 μM, replicates: in singlicate; n = 1

| SMILES | %Inh [%] |
| --- | --- |
| CC(C)(C)c1ccc2nccc(Nc3cccc(O)c3)c2c1 [GW856795] | 21 |
| COc1cc2c(cc1OCCN1CCNCC1)ncc1c3ccc(C#N)cc3[nH]c21 | 0 |
| COc1cc(Nc2nccc(-c3c(-c4cccc(NC(=O)c5c(F)cccc5F)c4)nn4ccccc34)n2)cc(OC)c1OC [GSK323521] | 17 |
| Cc1ccc(S(=O)(=O)Nc2ccc(Nc3nccc(Nc4cccc5[nH]ncc45)n3)cc2)cc1 [GSK581271] | 7 |
| CCc1ccc(-c2ccc3c(c2)-c2c(cnn2C)S(=O)(=O)N3C)cc1 | 7 |
| O=C(Nc1cccc(-c2nn3ncccc3c2-c2ccnc(Nc3ccccc3)n2)c1)c1c(F)cccc1F [GSK198271] | 0 |
| Fc1ccc(-c2ncn(C3CCNCC3)c2-c2ccnc(Oc3ccc(-c4ccccc4)cc3)n2)cc1 [SB-245391] | 25 |
| CN(c1ccc(NC(=O)Nc2cc(C(F)(F)F)ccc2F)cc1)c1ccnc(Nc2ccc(S(N)(=O)=O)cc2)n1 [GW809893] | 1 |
| CC(=O)Nc1nc2cnc(Nc3cc(NC(=O)c4cccc(C5(C#N)CC5)c4Cl)ccc3C)nc2s1 | 10 |
| Cl.c1ccc(-c2ccc3c(Nc4ccc5[nH]ncc5c4)ccnc3c2)nc1 [GW440137] | 15 |
| COc1cc(Nc2ncc3c(C)nc(-c4cc5ccccc5[nH]4)n3n2)cc(OC)c1OC [GW869516] | 22 |
| COC(=O)Nc1nc2ccc(Oc3ccc(NC(=O)Nc4cc(C(F)(F)F)ccc4F)cc3)cc2n1C.Cl [GW692089] | 2 |
| Nc1n[nH]c2cnc(-c3ccccc3)cc12 [SB-642124] | 0 |
| COc1cc(Nc2nccc(N3CCC(NC(=O)Nc4cccc(C(C)=O)c4)C3)n2)cc(OC)c1OC (centres unmarked) [GSK1379753] | 6 |
| O=C(NC1CCN(c2ccnc(Nc3ccc(F)cc3)n2)C1)c1cc2ccccc2s1 (centres unmarked) [GSK1379716] | 10 |
| c1ccc(-c2cnc3nccnn23)cc1 [AH20685] | 0 |
| Nc1ncnc2c1nc(-c1ccccc1)n2-c1ccccc1 [SKF-97293] | 33 |
| CN(C)Cc1ccc(-c2ccc3c(Nc4ccc(Oc5ccccn5)cc4)ccnc3c2)o1 [GW567148] | 13 |
| COc1cc(Nc2nccc(N3CCC(NC(=O)c4cc5ccccc5s4)C3)n2)cc(OC)c1OC (centres unmarked) [GSK1379760] | 22 |

| SMILES | %Inh [%] |
| --- | --- |
| Cl.Cl.NCC(NCc1ccc(-c2ccnc3[nH]ccc23)s1)c1ccccc1 (centres unmarked) [GSK1321565] | 0 |
| Cl.NC(=O)c1cccc(Nc2nccc(Nc3ccc(Oc4c(Cl)cccc4Cl)c(Cl)c3)n2)c1 [GW659009] | 0 |
| O=C(Nc1ccccc1F)NC1CCN(c2ccnc(Nc3ccc(F)cc3)n2)CC1 [GSK1379800] | 2 |
| Cc1ccc(C(=O)N2CC[C@@H](O)C2)cc1-n1c(C)cc(OCc2ccc(F)cc2F)c(Br)c1=O | 0 |
| CN(C)S(=O)(=O)c1cc(-c2ccc3nccc(-c4cccc(S(N)(=O)=O)c4)c3c2)cnc1N [GSK1669921] | 0 |
| O=c1[nH]cc(-c2ccc(N3CCOCC3)cc2)c2sc(-c3cn[nH]c3)cc12 [GSK2276055] | 0 |
| CCCCc1nn2ncccc2c1-c1ccnc(Nc2ccc(N3CCN(C)CC3)cc2)n1 [GW684941] | 0 |
| O=C(Nc1cccc(-c2nn3ccccc3c2-c2ccnc(Nc3cccc(F)c3)n2)c1)c1c(F)ccc(F)c1Cl [GSK357952] | 0 |
| c1ccc(-c2n[nH]cc2Nc2ccnc3ccccc23)nc1 [GW694077] | 1 |
| COc1cc(Nc2nccc(-c3c(-c4cccc(NC(=O)c5c(F)cccc5F)c4)nn4ncccc34)n2)cc(OC)c1OC [GSK327238] | 56 |
| COc1cccc(C(=O)Nc2cccc(Oc3ccc4nc(NC(=O)C5CC5)cn4n3)c2)c1 | 10 |
| COCCOCCOc1cc2ncc3c4ccc(C#N)cc4[nH]c3c2cc1OC | 0 |
| Nc1ncc(-c2ccc3nccc(-c4ccncc4)c3c2)cc1S(=O)(=O)N1CCOCC1 [GSK1627798] | 0 |
| Cc1cccc(NC(=O)Nc2ccc(Oc3ncnc4ccn(C)c34)cc2)c1 | 0 |
| CN1CCN(Cc2cccc(-c3ccc4c(Nc5ccc(Oc6ccccc6)cc5)ccnc4c3)c2)CC1 [GW578342] | 0 |
| COc1cccc(C2=C(Nc3ccc(Cl)c(C(=O)O)c3)C(=O)NC2=O)c1 [SB-390769] | 13 |
| COc1ccc(Nc2nccc(NCCNC(=O)c3cc4ccccc4s3)n2)cc1 [GSK1379896] | 0 |
| COc1ccc(CNC(=O)NC2CCN(c3ccnc(Nc4ccc(F)cc4)n3)CC2)cc1 [GSK1379788] | 0 |
